Data reported in PubChem BioAssay (Tox21).
Several values for one entry are separate records, joined by “and”; a condition that tells them apart may be missing. Equal entries are not always repeated. Records with an inconclusive call do not appear. Activity calls are given as the source filed them. Unless noted, calls come from the whole dose curve.

How the values were obtained:
[1] = Nuclear factor erythroid 2-related factor 2/antioxidant responsive element (Nrf2/ARE) small molecule agonists: qHTS cell viability counter screen in human keratinocytes (AID 1919968; active = well fitted curve in the direction sought with a large enough effect in the repeat runs; an effect the other way counts as inactive or inconclusive; note: nearly all actives have a fitted effect of over 55% in size)
Summary of the method: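 Viability counter-screen: KeratinoSens reporter cells, DMSO-delivered compounds, 23 h at 37 C, CellTiter-Fluor fluorescence.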

[2] = Nuclear factor erythroid 2-related factor 2/antioxidant responsive element (Nrf2/ARE) small molecule agonists: luciferase reporter gene qHTS assay in human keratinocytes (AID 1919969); note: nearly all actives have a fitted effect of over 35% in size; note: potency is the fitted concentration of half-maximal effect
[3] = target: Gonadotropin-releasing hormone receptor (Homo sapiens) (UniProt P30968); assay: Human gonadotropin-releasing hormone receptor (GnRHR) small molecule agonists, calcium flux assay in GnRHR-HEK293 cells (AID 1920063); note: nearly all actives have a fitted effect of over 35% in size
Sequence of Gonadotropin-releasing hormone receptor (Homo sapiens) (P30968 whole entry, looked up): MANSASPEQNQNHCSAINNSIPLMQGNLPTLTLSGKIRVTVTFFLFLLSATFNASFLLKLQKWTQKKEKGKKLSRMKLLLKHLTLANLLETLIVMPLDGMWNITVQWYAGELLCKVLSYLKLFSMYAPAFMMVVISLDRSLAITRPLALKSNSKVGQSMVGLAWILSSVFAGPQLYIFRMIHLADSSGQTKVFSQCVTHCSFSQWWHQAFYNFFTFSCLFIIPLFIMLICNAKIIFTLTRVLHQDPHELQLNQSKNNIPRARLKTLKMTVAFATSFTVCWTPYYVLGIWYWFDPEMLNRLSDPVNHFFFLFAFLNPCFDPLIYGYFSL
Summary of the method: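 Tox21-format agonist screen using human GnRHR-expressing HEK293 cells and a fluorescent calcium dye; kinetic 3-min fluorescence reading after compound addition, 15-point concentration series run in triplicate.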

[4] = target: KiSS-1 receptor (Homo sapiens) (UniProt Q969F8); assay: Human kisspeptin (KISS1R) small molecule agonists, calcium flux assay in KISS1R-HEK293 cells (AID 1920064; active = well fitted curve in the direction sought with a large enough effect in the repeat runs; an effect the other way counts as inactive or inconclusive)
Sequence of KiSS-1 receptor (Homo sapiens) (Q969F8 whole entry, looked up): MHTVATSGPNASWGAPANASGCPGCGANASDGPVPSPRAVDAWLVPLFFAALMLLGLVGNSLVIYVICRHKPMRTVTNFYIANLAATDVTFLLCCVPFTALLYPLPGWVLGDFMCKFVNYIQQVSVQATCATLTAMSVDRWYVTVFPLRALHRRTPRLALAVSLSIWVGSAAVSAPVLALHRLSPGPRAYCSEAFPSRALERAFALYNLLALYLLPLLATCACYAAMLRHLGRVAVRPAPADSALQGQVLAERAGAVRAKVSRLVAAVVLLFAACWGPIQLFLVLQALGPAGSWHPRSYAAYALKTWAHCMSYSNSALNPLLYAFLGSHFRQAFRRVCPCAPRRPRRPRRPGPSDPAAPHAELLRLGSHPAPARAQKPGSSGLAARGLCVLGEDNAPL
Summary of the method: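 Intracellular calcium mobilization in KISS1R-HEK293 cells was recorded by fluorescence (Ex/Em 480/540) for 3 min following compound addition to cells pre-loaded 1 h with calcium dye.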

[5] = p53 small molecule agonists, cell-based qHTS assay with rat liver microsomes (AID 1963578)
Summary of the method: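 Quantitative HTS of the Tox21 10K library: p53RE-bla cells, rat liver microsomes plus NADPH at 0.5 mg/mL final each, 16 h at 37 C, beta-lactamase fluorescence detection.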

[6] = p53 small molecule agonists, cell-based qHTS assay with human liver microsomes: qHTS cell viability counter screen (AID 1963579); note: nearly all actives have a fitted effect of over 45% in size
Summary of the method: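 Viability of p53RE-bla cells is measured as CellTiter-Glo luminescence following a 16 h, 37 C incubation with compound, liver microsomes from human donors and NADPH.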

[7] = p53 small molecule agonists, cell-based qHTS assay with rat liver microsomes: qHTS cell viability counter screen (AID 1963580); note: nearly all actives have a fitted effect of over 45% in size
Summary of the method: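 HCT-116 p53RE-bla, 4,000 cells/well, 5 h pre-incubation; cpd + rat liver microsomes 0.5 mg/mL + NADPH 0.5 mg/mL (final); 16 h, 37 C; CellTiter-Glo, 30 min RT; luminescence.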

[8] = p53 small molecule agonists, cell-based qHTS assay: qHTS cell viability counter screen (AID 1963581); note: nearly all actives have a fitted effect of over 45% in size
Summary of the method: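 Compounds are pinned onto HCT-116 p53RE-bla cells and left 16 h at 37 C. Following the reporter FRET read, ATP is quantified by CellTiter-Glo luminescence after 30 min at room temperature.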

[9] = p53 small molecule agonists, cell-based qHTS assay (AID 1963582; active = well fitted activation curve with a large enough effect in the signal ratio in the repeat runs, not every such curve was filed as active; the % refers to the signal ratio)
Summary of the method: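 Agonist activity was scored from beta-lactamase FRET fluorescence in p53RE-bla cells treated 16 h at 37 C with compounds in DMSO, substrate incubation being 2 h at room temperature.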

[10] = target: 5-hydroxytryptamine receptor 2A (Homo sapiens) (UniProt P28223); assay: 5-hydroxytryptamine receptor 2A (HTR2A) small molecule antagonists, cell-based qHTS assay (AID 1963586); note: nearly all actives have a fitted effect of over 45% in size
Sequence of 5-hydroxytryptamine receptor 2A (Homo sapiens) (P28223 whole entry, looked up): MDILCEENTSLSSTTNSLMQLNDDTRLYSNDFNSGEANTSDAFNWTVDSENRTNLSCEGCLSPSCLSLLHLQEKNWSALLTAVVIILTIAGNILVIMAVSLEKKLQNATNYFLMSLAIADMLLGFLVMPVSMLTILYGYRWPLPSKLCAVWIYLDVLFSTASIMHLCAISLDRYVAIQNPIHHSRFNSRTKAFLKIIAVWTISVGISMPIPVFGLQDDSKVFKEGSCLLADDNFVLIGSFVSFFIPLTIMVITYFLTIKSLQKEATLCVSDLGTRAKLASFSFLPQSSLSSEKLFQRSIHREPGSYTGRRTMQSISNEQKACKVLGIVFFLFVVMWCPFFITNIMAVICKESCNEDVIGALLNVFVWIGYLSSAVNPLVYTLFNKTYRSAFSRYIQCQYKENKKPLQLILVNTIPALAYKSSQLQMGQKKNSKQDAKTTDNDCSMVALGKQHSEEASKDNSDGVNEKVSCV
Summary of the method: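 Antagonist-mode intracellular calcium assay: DOI (4 nM) added after 5 min compound pre-incubation at room temperature to dye-loaded HTR2A-CHO cells. Fluorescence followed for 3 min, sampled every second.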

[11] = target: 5-hydroxytryptamine receptor 2A (Homo sapiens) (UniProt P28223); assay: 5-hydroxytryptamine receptor 2A (HTR2A) small molecule agonists, cell-based qHTS assay (AID 1963587); note: nearly all actives have a fitted effect of over 30% in size
Summary of the method: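 Kinetic calcium-flux fluorescence (2 min, 1 sec intervals) after compound addition in agonist mode. HTR2A-CHO cells were cultured 18 h, then dye-loaded 1 h at 37 C.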

[12] = target: Muscarinic acetylcholine receptor M1 (Homo sapiens) (UniProt P11229); assay: Cholinergic receptor muscarinic 1 (CHRM1) small molecule antagonists, cell-based qHTS assay (AID 1963588); note: nearly all actives have a fitted effect of over 40% in size
Sequence of Muscarinic acetylcholine receptor M1 (Homo sapiens) (P11229 whole entry, looked up): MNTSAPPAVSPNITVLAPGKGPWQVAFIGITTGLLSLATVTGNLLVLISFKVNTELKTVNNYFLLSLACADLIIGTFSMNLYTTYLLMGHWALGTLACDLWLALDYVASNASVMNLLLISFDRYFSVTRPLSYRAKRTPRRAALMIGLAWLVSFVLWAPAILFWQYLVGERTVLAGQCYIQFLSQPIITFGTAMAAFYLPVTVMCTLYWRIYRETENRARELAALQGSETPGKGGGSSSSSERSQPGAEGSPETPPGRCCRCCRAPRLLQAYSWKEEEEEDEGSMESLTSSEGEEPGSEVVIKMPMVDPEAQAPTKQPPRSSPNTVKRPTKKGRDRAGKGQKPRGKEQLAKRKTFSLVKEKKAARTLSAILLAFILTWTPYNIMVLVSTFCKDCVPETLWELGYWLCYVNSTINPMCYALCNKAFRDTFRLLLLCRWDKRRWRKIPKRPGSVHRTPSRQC
Summary of the method: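 CHRM1-CHO calcium-flux assay, antagonist mode. Cells were seeded 18 h, dye-loaded 1 h at 37 C and given compound for 5 min at RT, then acetylcholine was added at 50nM. FDSS fluorescence was read 3 min; 15 concentrations, three runs.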

[13] = target: Muscarinic acetylcholine receptor M1 (Homo sapiens) (UniProt P11229); assay: Cholinergic receptor muscarinic 1 (CHRM1) small molecule agonists, cell-based qHTS assay (AID 1963589); note: nearly all actives have a fitted effect of over 35% in size
Summary of the method: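 Stable CHRM1-CHO cells (human receptor) were incubated 18 h, dye-loaded for 1 h at 37 C and exposed to test compounds for agonist activity, with calcium-dependent fluorescence followed kinetically.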

[14] = cAMP Responsive Elements (CRE) small molecule antagonists, cell-based qHTS assay (AID 1963591; active = well fitted inhibition curve with a large enough effect in the signal ratio in the repeat runs, not every such curve was filed as active; the % refers to the signal ratio)
Summary of the method: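 qHTS in CRE-bla HEK 293T cells: compound in DMSO, then 0.25 uM NKH477 (final), 3 h at 37 °C/5% CO2; beta-lactamase FRET read-out after 2 h substrate incubation.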

[15] = target: Beta-2 adrenergic receptor (Homo sapiens) (UniProt P07550); assay: Adrenergic beta2 receptor (ADRB2) small molecule antagonists, cell-based qHTS assay (AID 1963592); note: series mostly up to about 92 µM; nearly all actives have a fitted effect of over 50% in size
Sequence of Beta-2 adrenergic receptor (Homo sapiens) (P07550 whole entry, looked up): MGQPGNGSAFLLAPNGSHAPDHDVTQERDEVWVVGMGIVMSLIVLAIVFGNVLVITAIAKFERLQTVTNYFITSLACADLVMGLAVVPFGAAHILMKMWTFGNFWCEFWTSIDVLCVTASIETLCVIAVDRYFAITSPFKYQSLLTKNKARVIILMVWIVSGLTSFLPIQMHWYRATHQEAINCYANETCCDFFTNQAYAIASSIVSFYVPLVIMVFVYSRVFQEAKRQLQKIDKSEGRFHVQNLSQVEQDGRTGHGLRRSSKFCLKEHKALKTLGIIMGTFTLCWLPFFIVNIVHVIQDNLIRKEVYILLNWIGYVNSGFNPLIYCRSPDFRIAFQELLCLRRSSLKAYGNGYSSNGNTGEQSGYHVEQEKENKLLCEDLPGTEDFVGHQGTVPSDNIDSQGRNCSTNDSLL
Summary of the method: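 Cells (CHO, stable ADRB2 overexpression) incubated 18-20hr at 37C; compounds added from DMSO; agonist mix (1nM isoproterenol, 100uM IBMX, 25uM Ro-20-1724) added; 0.5hr RT; d2-cAMP and anti-cAMP-cryptate added; 1hr RT; 665/615 nm read.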

[16] = target: D(2) dopamine receptor (Homo sapiens) (UniProt P14416); assay: Dopamine D2 receptor (DRD2) small molecule agonists, cell-based qHTS assay (AID 1963594); note: nearly all actives have a fitted effect of over 35% in size
Sequence of D(2) dopamine receptor (Homo sapiens) (P14416 whole entry, looked up): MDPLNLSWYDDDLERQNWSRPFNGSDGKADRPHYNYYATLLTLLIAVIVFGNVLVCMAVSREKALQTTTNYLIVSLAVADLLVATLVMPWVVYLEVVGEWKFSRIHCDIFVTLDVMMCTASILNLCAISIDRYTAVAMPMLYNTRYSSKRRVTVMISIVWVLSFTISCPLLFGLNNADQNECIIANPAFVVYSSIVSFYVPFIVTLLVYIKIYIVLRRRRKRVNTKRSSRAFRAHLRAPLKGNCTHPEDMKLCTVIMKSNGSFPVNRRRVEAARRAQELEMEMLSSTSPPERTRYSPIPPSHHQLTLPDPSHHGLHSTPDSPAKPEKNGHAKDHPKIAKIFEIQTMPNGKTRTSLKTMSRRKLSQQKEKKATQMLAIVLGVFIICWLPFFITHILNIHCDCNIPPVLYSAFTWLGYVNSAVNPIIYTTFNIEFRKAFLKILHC
Summary of the method: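 cAMP accumulation in DRD2-HEK293 cells measured by HTRF after 1 h detection; compounds added 10 min before NKH477 (200nM […]) forskolin-analogue stimulation, 30 min at room temperature, with Ro20-1724 present at 0.1 mM final.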

[17] = target: D(2) dopamine receptor (Homo sapiens) (UniProt P14416); assay: Dopamine D2 receptor (DRD2) small molecule antagonists, cell-based qHTS assay (AID 1963595; active = well fitted inhibition curve with a large enough effect in the signal ratio in the repeat runs, with a control signal flat; the % refers to the signal ratio)
Summary of the method: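 HEK293 cells stably expressing DRD2, preincubated with 0.1 mM Ro20-1724 and compounds 10 min, were stimulated with 200 nM NKH477 plus 12 nM quinpirole for 30 min at room temperature; cAMP measured by HTRF (665/620 nm).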

[18] = cAMP Responsive Elements (CRE) small molecule agonists, cell-based qHTS assay (AID 1963590)
Summary of the method: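 FRET-based beta-lactamase readout (LiveBLAzer B/G, 2 h RT) quantified CRE activation in HEK 293T CRE-bla cells after 3 h treatment with DMSO-dissolved compounds.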

[19] = target: Beta-2 adrenergic receptor (Homo sapiens) (UniProt P07550); assay: Adrenergic beta2 receptor (ADRB2) small molecule agonists, cell-based qHTS assay (AID 1963593);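 note: CHO cells stably overexpressing human ADRB2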
Summary of the method: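 CHO cells stably over-expressing ADRB2 were plated overnight at 37C, then dosed with compounds plus a stimulation mix containing 100uM IBMX and 25uM Ro-20-1724 for 0.5hr at room temperature. cAMP was measured by HTRF competition, 1hr.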

Measured: Potency

O=[N+]([O-])c1c(Cl)c(Cl)c(Cl)c(Cl)c1Cl
active: [2] 27.2 µM and 54.5 µM
not listed: [18] | [19]
inactive: all other assays above

CCCCC1C(=O)NC(=O)N(C2CCCCC2)C1=O (stereo not drawn)
not listed: [5] | [8] | [13] | [14] | [16]
inactive: all other assays above

N#CCBr
inactive: all assays above

c1ccc2c(c1)sc1ccccc12
not listed: [6] | [10]
inactive: all other assays above

CN(C)C(=O)C(c1ccccc1)c1ccccc1
not listed: [13]
inactive: all other assays above

C#C[C@]1(O)CC[C@H]2[C@@H]3CCC4=CC(=O)CC[C@]4(C)[C@H]3CC[C@@]21C
not listed: [8] | [10] | [11] | [12] | [13] | [14]
inactive: all other assays above

COc1nc(C)nc(NC(=O)NS(=O)(=O)c2ccccc2Cl)n1
not listed: [14] | [15] | [19]
inactive: all other assays above

NC(=O)CN1CCCC1=O
not listed: [10] | [11] | [12] | [13]
inactive: all other assays above

ClCc1ccccc1
not listed: [6] | [19]
inactive: all other assays above

O=C(O)c1nc(Cl)ccc1Cl
not listed: [18]
inactive: all other assays above

ClCCN1CCOCC1
not listed: [19]
inactive: all other assays above

[O]=[Cr][O][Cr]=[O]
not listed: [6] | [8] | [19]
inactive: all other assays above

CNCC(O)c1ccc(O)cc1 (stereo not drawn)
not listed: [14] | [16] | [19]
inactive: all other assays above

CCCCn1cc[n+](C)c1C
not listed: [5] | [9] | [17]
inactive: all other assays above

O=c1nc(O)n(Cl)c(=O)n1Cl
not listed: [5] | [9]
inactive: all other assays above

CCCC1CCCCN1 (stereo not drawn)
not listed: [13]
inactive: all other assays above

CCN(CC)C(=O)SCc1ccc(Cl)cc1
not listed: [5] | [10] | [12] | [14] | [18] | [19]
inactive: all other assays above
